Assay outcomes deposited in PubChem BioAssay by National Center for Advancing Translational Sciences (NCATS).
In the library only some 1.3% were active in any assay of this set; here they are far more common.
PTHR1 ag: activates the human parathyroid hormone receptor PTHR1. Potency, µM (top dose mostly 115 µM), without a hit: at the highest dose activation, actives largely listed as activators. Q03431. HEK293 GP2 PTHR1 cells, GloSensor cAMP luminescence, 1 h. hit rate 0.075% among 410,000; also: potency is read from the fitted curve at half-maximal effect; nearly all actives have a fitted effect of over 55% in size
Target sequence (Q03431 whole entry, looked up): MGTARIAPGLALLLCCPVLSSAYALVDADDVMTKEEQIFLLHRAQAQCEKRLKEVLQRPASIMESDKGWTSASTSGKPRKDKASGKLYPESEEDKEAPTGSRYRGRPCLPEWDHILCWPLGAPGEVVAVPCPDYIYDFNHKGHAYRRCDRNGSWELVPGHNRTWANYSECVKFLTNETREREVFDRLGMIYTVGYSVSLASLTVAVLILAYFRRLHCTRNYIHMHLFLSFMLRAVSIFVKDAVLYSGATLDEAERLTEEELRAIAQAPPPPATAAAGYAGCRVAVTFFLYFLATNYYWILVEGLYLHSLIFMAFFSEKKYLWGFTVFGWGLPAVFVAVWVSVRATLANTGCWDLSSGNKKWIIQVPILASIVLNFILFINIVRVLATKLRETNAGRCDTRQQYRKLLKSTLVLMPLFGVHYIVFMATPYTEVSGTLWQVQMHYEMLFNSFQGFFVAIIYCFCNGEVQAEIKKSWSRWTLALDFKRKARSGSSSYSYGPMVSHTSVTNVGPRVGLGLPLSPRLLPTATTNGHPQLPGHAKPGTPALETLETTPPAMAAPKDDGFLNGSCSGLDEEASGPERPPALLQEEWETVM
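HEK-293-derived GP2 cells expressing PTHR1 and a GloSensor cAMP reporter, 3,000/well, plated overnight, given luciferin plus IBMX (each 0.5 mM as added) for 1 h at 37 °C, then compound for 1 h at 37 °C. Luminescence was read after 15 min at room temperature.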
Mito fusion act: inhibitors of mitochondrial division or activators of mitochondrial fusion. S. cerevisiae fusion-defective mutant growth rescue, CellTiterGlo 48 h. Potency, µM (highest dose often 46.1 µM), for the others: at the top dose growth rescue (activation), usual class: activators. hit rate 0.23% among 320,000; also: potency is read from the fitted curve at half-maximal effect; % of control where 0% means no effect; nearly all actives have a fitted effect of over 45% in size
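S. cerevisiae fusion-defective temperature-sensitive mutants (e.g. fzo1-1, mgm1-5) grown 48 h at 37C in YPEG (ethanol/glycerol non-fermentable) medium with 23 nl compound per well; growth rescue read as CellTiterGlo luminescence.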
TCR activator: activators of T cell receptors; primary human leukocytes, anti-CD3, IL-2 HTRF, 48 h; Potency, µM (top dose mostly 9.22 µM), for the others: top-dose activation of IL-2 secretion, hits mostly activators; 330,000 tested, under 10 active; also: % of control where 0% means no effect
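IL-2 produced over 48 hr by a-CD3 bead-stimulated primary human leukocytes exposed to compounds was detected with a homogeneous time-resolved FRET immunoassay, 665nm acceptor signal after 320nm excitation.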
IL2 activator: activators of IL-2 | IL-2 activation reporter assay, cell-based qHTS; stimulated with anti-CD3/CD4/CD28 beads; in transgenic mouse T cells | activation, % (series mostly up to about 46 µM) | hit rate 0.065% among 360,000 | AID 652025; in the data active = activation above about 50%; inconclusive = mostly about 30% to 49%; also: 0% is about no effect
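Screening format: compound pinned onto unstimulated transgenic mouse T cells, 60 min incubation, then anti-CD3/anti-CD4/anti-CD28 bead stimulation for 18 hours at 37 degrees C, followed by EGFP and DsRed detection.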
Chronic BCR inh: inhibitors of chronic active B-cell receptor signaling | ABC-DLBCL IkBa-CBG/CBR reporter, luminescence ratio, 4 h | Potency, µM (doses to about 46.1 µM), without a hit: at the top dose activity change, negative = inhibition, most hits filed as inhibitors | hit rate 0.05% among 340,000 | AID 493014; active = well fitted inhibition curve with a large enough effect in the signal ratio, with a control signal flat, not every such curve was filed as active; inconclusive = small, poorly fitted or top-dose-only effect, or effect the other way, or a change in a side signal; the % refers to the signal ratio;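 also: potency is read from the fitted curve at half-maximal effect; plate controls were basal doxycycline-induced cells for no effect and cells given 10 µM MG132 for full effect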
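Doxycycline induced both beetle luciferases in TMD8 lymphoma cells; IKK-driven degradation limits the IkappaBalpha-fused green signal, while red luminescence normalises for cell number and nonspecific effects. Compounds tested up to 46 uM, 4 hrs.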
BRCA1 expr up: activators of BRCA1 expression; AID 624202; MCF7-BRCA1-FFLuc reporter, luminescence, 48 h; response scale: scaled: vehicle 0%, 10 µM genistein 100%; hit rate 1.1% among 380,000; Potency, µM (titrated, usually from 46.1 µM), for inactives: top-dose activation, hits mostly activators; also: potency is read from the fitted curve at half-maximal effect; nearly all actives have a fitted effect of over 80% in size
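Reporter cells (MCF7, BRCA1 promoter-firefly luciferase) received library compounds across a concentration series for 48 h. End-point luminescence was measured and concentration-effect curves derived after normalization.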
Numbers without * were called inactive; [ ] = remark or other dose. Unless noted, calls follow the shape of the dose curve; as a rule, active = well fitted curve in the direction sought with a large enough effect; inconclusive = small, poorly fitted or top-dose-only effect, or another doubt; inactive = no such curve, though single readings can be large; an effect the other way counts as inactive or inconclusive.

Results for Fc1cccc(F)c1-c1nc(-c2ccncc2)no1 ?
PTHR1 ag: -10%; Mito fusion act: -6%; TCR activator: 6%; IL2 activator: -1; Chronic BCR inh: -1%; BRCA1 expr up: 8.9µM*

Results for C(=Nc1cnc2ccccc2c1)c1ccnc2ccccc12 ?
BRCA1 expr up: 6%

What do the screens show for `Cc1ccc(OCC(=O)Nc2ccc(Cl)cc2)c([N+](=O)[O-])n1`?
PTHR1 ag: -64%; Mito fusion act: 14%; TCR activator: 5%; IL2 activator: 2; Chronic BCR inh: -1%; BRCA1 expr up: 11µM*

How did Cc1ccc(N=Nc2c(N)nn(-c3ccccc3)c2N)cc1 do in these assays?
PTHR1 ag: -8%; Mito fusion act: -1%; TCR activator: -12%; IL2 activator: 0; Chronic BCR inh: inconclusive; BRCA1 expr up: 17%

How did O=C(c1ccc2ccccc2c1)C1CCCN(C(=O)c2cccnc2)C1 (stereo not drawn) do in these assays?
PTHR1 ag: -25%; Mito fusion act: 3%; TCR activator: 2%; IL2 activator: -1; Chronic BCR inh: 5%; BRCA1 expr up: -1%

How did COc1ccc(-c2csc(C(O)c3ccccc3)n2)cc1 (stereo not drawn) do in these assays?
PTHR1 ag: -52%; IL2 activator: 0; BRCA1 expr up: inconclusive

How did O=C1Cc2ccccc2C(=O)N1c1cccc(Cl)c1 do in these assays?
PTHR1 ag: inactive; Mito fusion act: -1%; TCR activator: 8%; IL2 activator: 1; Chronic BCR inh: 4%; BRCA1 expr up: -4%

What do the screens show for `COc1ccccc1N1CCN(C(=O)c2cc3c(s2)-c2ccccc2OC3)CC1`?
PTHR1 ag: -6%; Mito fusion act: 6%; TCR activator: 3%; IL2 activator: 2; Chronic BCR inh: 15%; BRCA1 expr up: -53%

Results for Cc1cc(F)ccc1NC(=O)C1CCC(CNS(=O)(=O)c2ccc3c(c2)CCCC(=O)N3)CC1 (stereo not drawn) ?
PTHR1 ag: -38%; BRCA1 expr up: -22%

How did CSc1ncc(CN2CCCC(C(=O)c3ccc(C(C)(C)C)cc3)C2)cn1 (stereo not drawn) do in these assays?
PTHR1 ag: -18%; Mito fusion act: 13µM*; TCR activator: 1%; IL2 activator: 0; Chronic BCR inh: 1%; BRCA1 expr up: inconclusive

What do the screens show for `NC(=O)c1ccccc1NC(=O)C(c1ccccc1)c1ccccc1`?
PTHR1 ag: inactive; TCR activator: -6%; IL2 activator: -1; BRCA1 expr up: -9%

How did COc1ccc(Nc2cc3n(c(=O)n2)CCc2cc(OC)c(OC)cc2-3)c(C)c1 do in these assays?
PTHR1 ag: inactive; Mito fusion act: 7%; TCR activator: 1%; IL2 activator: -3; Chronic BCR inh: 18µM*; BRCA1 expr up: -24%

What do the screens show for `CC1(C)CCC(c2ccc(Cl)cc2)=C(CN2CCN(c3ccc(C(=O)NS(=O)(=O)c4ccc(N[C@H](CCN5CCOCC5)CSc5ccccc5)c(S(=O)(=O)C(F)(F)F)c4)cc3)CC2)C1`?
BRCA1 expr up: -38%

What do the screens show for `O=C(N/N=C/c1ccc(N2CCOCC2)cc1)C1CC1`?
PTHR1 ag: inactive; Mito fusion act: -4%; TCR activator: -1%; IL2 activator: -2; Chronic BCR inh: 1%; BRCA1 expr up: 1%

How did CN(C)S(=O)(=O)c1cccc(NC(=O)COC(=O)c2cc3ccccc3oc2=O)c1 do in these assays?
PTHR1 ag: inactive; Mito fusion act: 7%; TCR activator: 4%; IL2 activator: 0; Chronic BCR inh: inconclusive; BRCA1 expr up: 10µM*

How did Cc1ccc2nc(-c3cccc(N)c3)[nH]c2c1 do in these assays?
PTHR1 ag: -33%; Mito fusion act: -7%; TCR activator: 7%[46.1 µM]; IL2 activator: -1; Chronic BCR inh: inconclusive; BRCA1 expr up: -17%

Results for O=C(CSc1nc2ccccc2o1)Nc1ccc(N2CCOCC2)c(Cl)c1 ?
PTHR1 ag: -30%; Mito fusion act: -9%; TCR activator: 7%; IL2 activator: 0; Chronic BCR inh: 0%; BRCA1 expr up: 6.3µM*

Results for CCc1ccc(S(=O)(=O)c2nnn3c2nc(NC(C)C)c2cc(Cl)ccc23)cc1 ?
PTHR1 ag: inactive

Results for Cc1ccc(S/C(=N/S(=O)(=O)c2ccc(Cl)cc2)c2ccccc2)cc1 ?
BRCA1 expr up: 2%
